Source: PubChem BioAssay AID602281 (The Scripps Research Institute Molecular Screening Center, 2012)
The whole screen tested about 360,000 compounds, of which about 2,900 (0.81%) were called active.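 The calls were made as follows: active = inhibition above the mean inhibition across every tested compound plus 3 SD (cut at about 22% in these data); inactive = the rest.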 Shown is part of a subset that was picked to be rich in actives.

The compounds below were run against Perilipin-5 (Homo sapiens) + 1-acylglycerol-3-phosphate O-acyltransferase ABHD5 (Homo sapiens) (UniProt Q00G26+Q8WTS1) (assay: blockers of ABHD5 binding to perilipin-5 – cell lysate, split luciferase complementation, luminescence, primary screen (AID 602281;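 also: 0% = DMSO only wells and the 100% control is not disclosed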)). Settings: Split G. princeps luciferase complementation, 4 h, at 4 µM, hits give high values.
Chain of Perilipin-5 (Homo sapiens) + 1-acylglycerol-3-phosphate O-acyltransferase ABHD5 (Homo sapiens) (Q00G26 whole entry, looked up): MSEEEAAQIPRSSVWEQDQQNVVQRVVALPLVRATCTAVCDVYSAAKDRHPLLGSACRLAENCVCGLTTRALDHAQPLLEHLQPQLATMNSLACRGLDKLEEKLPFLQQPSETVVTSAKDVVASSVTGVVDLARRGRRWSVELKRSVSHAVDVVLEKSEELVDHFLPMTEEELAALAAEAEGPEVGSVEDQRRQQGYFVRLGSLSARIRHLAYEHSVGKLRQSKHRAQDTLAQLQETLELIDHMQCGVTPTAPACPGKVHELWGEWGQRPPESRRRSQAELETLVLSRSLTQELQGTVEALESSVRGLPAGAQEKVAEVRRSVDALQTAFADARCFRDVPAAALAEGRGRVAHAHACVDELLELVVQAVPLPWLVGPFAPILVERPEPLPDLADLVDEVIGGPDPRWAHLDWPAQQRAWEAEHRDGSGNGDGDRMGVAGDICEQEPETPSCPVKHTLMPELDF
Chain of Perilipin-5 (Homo sapiens) + 1-acylglycerol-3-phosphate O-acyltransferase ABHD5 (Homo sapiens) (Q8WTS1 whole entry, looked up): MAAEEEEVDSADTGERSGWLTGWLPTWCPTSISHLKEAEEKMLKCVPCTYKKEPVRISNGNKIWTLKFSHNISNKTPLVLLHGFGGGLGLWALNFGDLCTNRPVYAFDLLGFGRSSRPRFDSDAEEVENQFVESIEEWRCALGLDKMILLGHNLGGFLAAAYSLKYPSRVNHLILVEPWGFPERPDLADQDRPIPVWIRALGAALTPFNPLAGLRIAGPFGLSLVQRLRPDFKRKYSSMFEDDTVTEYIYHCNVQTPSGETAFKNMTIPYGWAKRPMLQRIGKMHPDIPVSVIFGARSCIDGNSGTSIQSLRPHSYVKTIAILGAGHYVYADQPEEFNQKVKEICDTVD

inhibition, inactive:
O=C(N[C@H]1C/C=C\C(c2cccc(F)c2)N(Cc2ccccc2)C(=O)C1)OCC1c2ccccc2-c2ccccc21 (some centres undefined) -1.93%
Oc1c(C(c2ccco2)N2CCC3(CC2)OCCO3)sc2ncnn12 (centres undefined) 12.2%
CCOC(=O)CCC(=O)OCC(=O)NC(C)C1CC2CCC1C2 (centres undefined) -2.3%
Cc1cccc(NC(=O)c2cccc(C(=O)Nc3cccc(C)c3C)n2)c1C -2.21%
COc1ccc(Cl)cc1NC(=O)CCS(=O)(=O)c1ccc(Br)cc1 -6.29%
Cc1ccc2c(c1)C1CN(C)CCC1N2S(=O)(=O)c1ccc(Oc2ccc([N+](=O)[O-])cc2)cc1 (centres undefined) 15.8%
CCn1c(CNC(=O)c2ccc(OC)c(OC)c2)nnc1SCC(=O)Nc1ccccc1 -3.29%
O=C(Cc1ccccn1)c1ccc(O)cc1O -1.78%
Cc1ccc(Cc2c(-c3ccccc3)nc3ccc(Cl)cn23)cc1 -3.87%
N#C/C(=C(\O)C(F)(F)F)c1nnc2n1CCCCC2 4.79%
O=C(c1c(F)cccc1F)N1CCN(S(=O)(=O)c2ccc3c(c2)OCCO3)CC1 -12.9%
COc1ccc(C(=O)CCC(=O)Nc2cccnc2)c(OC)c1 -5.28%
COc1ccc(/C=C/C(=O)NC(=S)N2CCCC(C(N)=O)C2)cc1 (centres undefined) -2.44%
O=C(NC1CCN(S(=O)(=O)c2ccc(F)cc2)CC1)c1ccccc1 4.55%
O=C(c1cc(C2CCCCN2S(=O)(=O)c2ccccc2)on1)N1CCOCC1 (centres undefined) 3.58%
NC[C@H](Cc1ccccc1)NCCc1cc(C(F)(F)F)cc(C(F)(F)F)c1 5.8%
Cc1[nH]c(C)c(S(=O)(=O)N2CCN(c3cccc(C(F)(F)F)c3)CC2)c1C(=O)N1CCCCC1 -3.87%
Nc1nc(NC(=O)/C=C/c2ccccc2)nn1-c1ccccc1 3.41%
CC(N)C12CC3CC(CC(O)(C3)C1)C2 (centres undefined) -6.3%
O=C(COC(=O)CN1C(=O)C2CCCCC2C1=O)Nc1ccc(F)c(F)c1F (centres undefined) -2.34%
CC(C)c1nnc(NC(=O)C2CC(=O)N(CCc3ccc(F)cc3)C2)s1 (centres undefined) -0.4%
NC(=S)Nc1c(Cl)cccc1Cl -3.54%
Cn1c2ccccc2c2cc(/C=C(\NC(=O)c3ccccc3)C(=O)NCC(=O)O)ccc21 4.74%
Cc1ccnc(SCCn2c(N(C)Cc3ccccc3)nc3c2c(=O)n(C)c(=O)n3C)n1 -0.81%
COc1ccccc1NC(=O)COC(=O)Cc1ccc(S(=O)(=O)N2CCCCC2)s1 0.2%
Cc1cc(SCC(=O)NCCN2C(=O)CSC2=O)nc2ccccc12 1.93%
CC[C@H](C)C(=O)N[C@H]1CCCN1C(=O)/C=C/c1ccccc1 1.82%
CC(NC(=O)Nc1cccc([N+](=O)[O-])c1)c1ccc2c(c1)OCO2 (centres undefined) 8.55%
Cc1ccc(C2=NN(C(=O)CSc3nc(N)cc(N)n3)C(c3ccco3)C2)cc1 (centres undefined) 12.7%
Cc1cn(C2C=CC(CO)O2)c(=O)[nH]c1=O (centres undefined) 6.6%
O=C(Nc1ccccc1Cl)NC1(C(=O)N2CCOCC2)CCCCC1 -0.52%
Cc1cc2nc(-c3ccc(F)cc3)c(Cc3ccsc3)n2c(C)c1Br -2.1%
COc1ccc(CNC(=O)C(c2ccc(O)cc2)N(Cc2ccco2)C(=O)c2snc(C(N)=O)c2N)cc1 (centres undefined) -11.3%
Cn1c(CCC(=O)OCC(=O)NCc2ccccc2Cl)nc(=O)c2ccccc21 2.53%
CCC1(c2ccccc2)NC(=O)N(CC(=O)Nc2ccccc2C(=O)NC2CCCC2)C1=O (centres undefined) -4.04%
COc1ccc(N(Cc2cc3ccc(C)cc3[nH]c2=O)S(=O)(=O)c2ccccc2)cc1 -3.39%
CC(/C=C/c1ccccc1)=N\NC(=O)C1CC1(C)c1ccccc1 (centres undefined) -4.04%
Cc1cc(C)c(C)c(S(=O)(=O)Nc2ccc(O)cc2)c1C 4.3%
CC(C)(C)C(=O)N1CCC[C@@]1(CO)C(=O)O 0.41%
O=C(CCC(=O)OCC(F)(F)C(F)F)NCc1ccccc1 -6.31%
CN(C)NC(=O)c1csnc1-c1c(Cl)cccc1Cl -5.5%
COC(C[C@H](O)CC(=O)[C@@H](C)OCc1ccccc1)OC 2.47%
Cc1ccc(NC(=S)N2CCN(c3ncccn3)CC2)cc1C 5.22%
COc1ccccc1/C=C/C(=O)NC1CC2CCC1C2 (centres undefined) -5.4%
CCc1cccc(NC(=O)CCCN2C(=O)C(c3ccccc3)Oc3cccnc32)c1 (centres undefined) -1.01%
CCN1CCN(C(=O)C2CCCN(S(=O)(=O)c3ccc(OC)c(OC)c3)C2)CC1 (centres undefined) 7.45%
Cc1cccc(C(=O)Nc2ccc(C(=O)/C=C/c3cccs3)cc2)c1 12.6%
CCCC/C=C/c1cccc2nncn12 -0.29%
COCCN(Cc1ccccc1)C(=O)Cc1ccc(S(=O)(=O)N2CCOCC2)s1 -7.33%
O=C(Nc1n[nH]c(C(F)(F)F)n1)c1cccs1 3.2%
CSc1nccc(NC(=O)c2ccc(C(C)(C)C)cc2)n1 -0.98%
O=C(Cn1cnc2c(nnn2-c2ccccc2)c1=O)N1CCC(Cc2ccccc2)CC1 7.96%
COc1ccc(NC(=O)C(c2ccncc2)n2c(=O)c(-c3cc4ccccc4[nH]3)nc3ccccc32)cc1 (centres undefined) -4.13%
Cc1ccc(NC(=O)c2ccc(Cl)nc2)cc1S(=O)(=O)N1CCOCC1 -3.8%
COc1cccc(C(CC(=O)NCCN2CCOCC2)NS(=O)(=O)c2ccc(C)cc2)c1OC (centres undefined) 9.39%
Cc1ccc(-n2c(SCC(=O)Nc3ncc(Cl)cc3Cl)nc3ccccc32)cc1 -7.45%
CC(C(=O)c1ccc(-c2ccccc2)cc1)[n+]1cccc(Br)c1 (centres undefined) 0.81%
CCCCc1cc2c(s1)CCCC/C2=N/O -9.56%
CN(CC(=O)Nc1cccc2c1CCCC2)S(=O)(=O)c1ccc(Cl)cc1 4.76%
COC(=O)C1(C)NC(c2ccc(C)cc2)C2C(=O)N(c3ccc(F)cc3)C(=O)C21 (centres undefined) 4.79%
COc1ccc(C(C(=O)NC(C)(C)C)N(C(=O)Cn2nnc3ccccc32)c2ccc(C(C)=O)cc2)cc1O (centres undefined) -5.36%
Cc1[nH]c2ccccc2c1C(=O)C(C)Sc1nnc(C2CC2)o1 (centres undefined) -5.93%
Cc1cc(C)c(NC(=O)CN2C(=O)NC(Cc3ccccc3)C2=O)c(C)c1 (centres undefined) 3.3%
Cc1csc2ncc(C(=O)N(Cc3ccccc3)c3ccccn3)c(=O)n12 3.35%
COC(=O)C1(C)NC(c2ccc(F)cc2)C2C(=O)N(c3ccccc3)C(=O)C21 (centres undefined) -0.78%
O=C(c1ccc(Cl)c(S(=O)(=O)N2CCCCCC2)c1)N1CCN(c2ccc(O)cc2)CC1 1.37%
CN(CC(=O)NCCc1ccc(F)cc1)CC(=O)Nc1ccc(F)c(F)c1F 3.93%
CCOC(=O)[C@]12CCCC=C1N(Cc1ccc3c(c1)OCO3)C(=O)[C@H](CC(=O)N1CCN(C(=O)c3ccco3)CC1)C2 5.36%
O=C(CCNS(=O)(=O)c1ccccc1C(F)(F)F)Nc1ccncc1 3.18%
COc1ccccc1CNC(=O)c1ccc(N(C)S(=O)(=O)c2ccc(C)cc2)cc1 4.36%

inhibition, active:
NC(=O)c1nsc(C(=O)N(CC(=O)NCc2ccc(F)cc2)Cc2ccco2)c1N 36%
COc1ccc(/C(O)=C2\C(=O)C(=O)N(Cc3ccco3)C2c2ccc(OC)cc2OC)cc1 (centres undefined) 28.9%
COC(=O)[C@@]1(Cc2ccc(F)cc2)[C@H]2c3cc(C(=O)N4CCCC4)n(Cc4ccc(OC(F)(F)F)cc4)c3C[C@H]2CN1C(=O)c1ccccc1 22.3%
CC1(OC(=O)C2CCCC2)C(=O)C=C2C=C(c3ccc(C#N)cc3)OC=C2C1=O (centres undefined) 22.6%
CCOC(=O)C(=Cc1ccccc1)C(=O)c1ccccc1 86.5%
CCN1/C(=C\c2ccc3ccccc3[n+]2CC)Sc2cc(C)ccc21 28.2%
O=C(NCCOCc1ccc(Cl)cc1)c1ncn[nH]1 24.2%
Cc1ccn(C(CC(=O)c2ccc(Br)cc2)C(=O)O)n1 (centres undefined) 33.3%
COC(=O)c1cnn2c(C(F)(F)F)cc(-c3ccco3)nc12 32.2%
COCCNC(=O)Nc1ccc2nc(-c3ccco3)c(-c3ccco3)nc2c1 22.6%
O=C(/C=C/c1ccc(Cl)c([N+](=O)[O-])c1)c1ccc(O)cc1 67.9%
Cc1cccc(C)c1NC(=O)C(c1ccc(C(F)(F)F)cc1)n1c(=O)c(-c2ccco2)nc2ccccc21 (centres undefined) 74.7%
CCCOc1ccc(C(=O)C(CCC(CNCC)C(=O)c2ccc(OCCC)cc2)CNCC)cc1 (centres undefined) 34.9%
COC(=O)c1nc(NC(=O)c2ccc(C(C)(C)C)cc2)n[nH]1 81.5%
Cc1ccc(Cn2c(C)nc3c(c2=O)c2nc4ccccc4nc2n3Cc2ccco2)cc1 65.3%
CCN1CCC(O)(/C=C/c2ccc(C)cc2)C(C(=O)/C=C/c2ccc(C)cc2)C1 (centres undefined) 75%
Cc1cccc(C)c1NC(=O)C(Cl)C(=O)c1ccccc1 (centres undefined) 38.3%
COc1ccc2sc(-c3ccccc3OC)c(-c3ccc(OCCN4CCCC4)cc3)c2c1 25.4%
O=C(/C=C/c1ccccc1)c1ccccc1O 22.9%
